Consider 30 compounds from PubChem BioAssay (Tox21).

Values joined by “and” are separate entries in the source; they are usually repeats but may differ in a detail not shown here. Identical values can stand only once. Results filed as inconclusive are left out. Entries that show only a call come without a potency. The source holds several records for some structures; these can differ, active in one and inactive in another. Active and inactive are the calls of the source. The call rests on the fitted dose curve; in most records, active means well fitted cell-killing curve with a large enough effect in the repeat runs; inconclusive means weak or mixed curves, or effect the other way; inactive means flat fitted curve, though single readings scatter.
Potency means the concentration at half of the fitted maximal effect.

The nature of the assay: Human pregnane X receptor (PXR) small molecule agonists, qHTS cell viability counter screen (AID 1346977). Further: nearly all actives have a fitted effect of over 50% in size. Particulars: PXR-Luc HepG2 viability, CellTiter-Fluor, 24 h; series mostly up to 92.4 µM. The gist of the method: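 HepG2 cells stably carrying the PXR-Luc reporter are cultured with 5% charcoal-stripped FBS and treated with compounds for 24hr. CellTiter-Fluor is added at 23hr and fluorescence is read after 1hr.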
Background: In qHTS, concentration-response curves come from the screen itself.
As to `O=C1NCC2(CCN(CCc3ccccc3)CC2)O1`, the Potency entry is “inactive”.
The same measure for `c1ccc2c(c1)CCCC2C1=NCCN1` (stereo not given): “inactive”; for `Cc1cccc(O)c1C`: “inactive”.
With `NC(=Nc1ccccc1)Nc1ccccc1`, the Potency was 4.86 µM (active).
Under `CCc1cc(C(C)(C)C)c(O)c(C(C)(C)C)c1` stands “inactive”; under `CC1=C(C=O)C(C)(C)CC=C1`, “inactive”.
Under `O=C(O)CCc1ccccc1` stands “inactive”.
Under `NCCCCCC(=O)O` stands “inactive”.
Take `CC(=O)OCCOCCOCCOC(C)=O`: the Potency result was “inactive”.
The same measure for `Nc1nc2ccccc2[nH]1`: “inactive”; for `c1cnc2cc3c(cc2n1)C1CNCC3C1`: “inactive”; for `OCC(CO)N[C@H]1C[C@](O)(CO)[C@@H](O)[C@H](O)[C@H]1O`: “inactive”.
Under `Cc1occc(=O)c1OC(=O)C(C)C` stands “inactive”; under `OCCN1CCNCC1`, “inactive”.
The same measure for `CCC(=O)/C=C/C1C(C)=CCCC1(C)C` (stereo not given): “inactive”; for `CC[C@@H](N)CO`: “inactive”.
With `C=CS(=O)(=O)O`, the Potency result was “inactive”.
With `Clc1ccc2c(c1)C(N1CCNCC1)=Nc1ccccc1O2`, the Potency is 29.8 µM (active).
Take `CC(C)(C)c1ccccc1`: the Potency result was “inactive”.
Under `CCCCOCCOC(=O)c1ccccc1C(=O)OCCOCCCC` stands “inactive”.
Under `CC(C)CCOC(=O)c1ccc(N(C)C)cc1` stands “inactive”; under `CC(C)(C)NCC(O)COc1ccccc1OCC1CCCO1` (stereo not given), “inactive”.
Under `CC1COC(=O)O1` (stereo not given) stands “inactive”.
As for `C=CC(=O)OCCCCCCOC(=O)C=C`, the Potency entry is “inactive”.
The same measure for `CCN1CCCC1CNC(=O)c1cc(S(=O)(=O)CC)c(N)cc1OC` (stereo not given): “inactive”; for `CCCCN(CCO)CCCC`: “inactive”.
On to `CC(=O)CC(C)=O`, for which the Potency entry is “inactive”.
As for `O`, the Potency result is “inactive”.
As to `CCOC(=O)C(C)C(C)=O` (stereo not given), the Potency result is “inactive”.
For `CC(=O)Nc1ccc(C(=O)CCl)cc1`, the Potency result is “inactive and 61.1 µM (active)”.
